Shown are actives, neighbours in structure and some others; about 2.1% of the full set was active somewhere.
D2 PAM-1: D2 dopamine receptor (human) potentiation; 0.34% of 340,000 active; P14416; HEK293 T-REx D2, calcium flux, EC20 dopamine potentiation; potentiation, % at 10 µM;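 active = potentiation over 3 SD above the plate norm, cut at about 30% in these data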; note: 0% is about no effect
Target sequence (P14416 whole entry, looked up): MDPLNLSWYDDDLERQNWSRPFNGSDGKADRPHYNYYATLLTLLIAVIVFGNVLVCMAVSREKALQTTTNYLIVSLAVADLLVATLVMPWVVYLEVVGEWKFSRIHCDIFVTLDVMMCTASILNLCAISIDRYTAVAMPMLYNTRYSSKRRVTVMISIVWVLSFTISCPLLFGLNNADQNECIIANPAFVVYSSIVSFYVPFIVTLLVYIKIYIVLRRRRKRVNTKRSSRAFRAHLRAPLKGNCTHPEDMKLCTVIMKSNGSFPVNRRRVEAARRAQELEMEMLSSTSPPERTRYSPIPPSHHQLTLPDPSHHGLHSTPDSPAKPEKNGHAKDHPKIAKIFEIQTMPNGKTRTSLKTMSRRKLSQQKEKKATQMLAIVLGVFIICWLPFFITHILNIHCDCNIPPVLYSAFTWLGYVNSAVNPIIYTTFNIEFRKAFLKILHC
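Primary screen. Calcium kinetics in induced HEK293 T-REx D2 cells: compound pre-addition 180 s, EC20 dopamine, 180 s more.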
LDHA inh: LDHA (human) enzyme inhibition | P00338 | purified LDHA, NADH/diaphorase-resazurin fluorescence; hits give low values | activity change, % (values are at about 110 or 230 µM) | 0.15% of 480,000 active | AID 1347041; in the data active = activity change below about -30%; inconclusive = mostly about -25% to -30%;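 note: plate controls were DMSO wells for no effect and wells without enzyme for full effect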
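Human LDH5 at 2 nM final in Tris HCl pH 7.4 with 0.06 mM NADH and 0.2 mM pyruvate, reacted 5 minutes at room temperature. Remaining NADH coupled via diaphorase/resazurin; resorufin fluorescence read at 0 and 20 minutes, normalized to enzyme-free and DMSO wells.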
D2 ag-1: human D2 receptor agonism in beta-arrestin assay; DiscoveRx PathHunter D2 beta-arrestin, luminescence, 90 min; 100% = 57 uM dopamine signal; activation, % (concentration not given with the values); 0.084% of 360,000 active; AID 624465; in the data active = activation above about 40%; inconclusive = between about 15% and that limit
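DiscoveRx PathHunter D2 beta-arrestin cells (2,100/well) attached overnight, then compound-stimulated 90 min at 37 C in HBSS/10 mM HEPES/0.1% Tween-20 buffer; beta-galactosidase complementation read by luminescence after 1 h at ambient temperature. Dopamine 57 uM final (EC100) as control.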
D2 antag: antagonizes the human D2 dopamine receptor | HEK293 TREx D2 cells, calcium flux, dopamine EC80 | inhibition, % at 10 µM | 2% of 340,000 active; in the data active = inhibition above about 30%; inactive = below that, where a call was filed; note: 0% is about no effect
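Calcium mobilization kinetics were recorded at 1 s intervals in tetracycline-induced HEK293 T-REx D2 cells, first for 180 s after compound addition and then 180 s after EC80 dopamine.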
D2 ag-2: D2 dopamine receptor (human) agonism. P14416. HEK293 T-REx D2 cells, calcium flux agonist mode. activation, % at 2 µM. 0.53% of 340,000 active. AID 485358;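 active = activation over 3 SD above normal in the single-dose calcium agonist read, cut at about 30% in these data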; note: 0% is about no effect
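In this primary screen, compounds producing a positive calcium signal within 180 s of addition to tetracycline-induced, force-coupled HEK293 Trex D2 cells are flagged; cells are dye-loaded with a no-wash calcium kit beforehand.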
D2 PAM-2: positive allosteric modulators of human D2 dopamine receptor. P14416. DiscoveRx D2 beta-arrestin cells, luminescence, 90 min; 100% = 57 uM dopamine signal. potentiation, % (no concentration beside the values). 0.23% of 360,000 active. AID 624464; in the data active = potentiation above about 50%; inconclusive = mostly about 30% to 49%
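PathHunter D2 cells, attached overnight at 37 deg C, received compound in DMSO plus dopamine at EC20 (50 nM final) for 90 min at 37 deg C. Beta-arrestin recruitment was read as luminescence after 1 h with detection reagent at ambient temperature.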
* marks the source's active call; other numbers are inactive results; ? = inconclusive; nt = no result shown.

SMILES	D2 PAM-1	LDHA inh	D2 ag-1	D2 antag	D2 ag-2	D2 PAM-2
CCOC(=O)N1CCN(c2c(NCCc3ccc(OC)c(OC)c3)c(=O)c2=O)CC1	2	-10	-1	36*	0	-3
O=c1[nH]cccc1NS(=O)(=O)c1ccc(Cl)c(C(F)(F)F)c1	nt	76	nt	nt	nt	nt
COc1cc(Cl)c(C)cc1NC(=O)CSc1ncc(S(=O)(=O)c2ccc(C(C)(C)C)cc2)c(=O)[nH]1	23	-39*	nt	nt	-1	nt
O=C(COC(=O)C1CCN(c2ccc(C(F)(F)F)cn2)CC1)Nc1ncc(Cl)cc1Cl	1	-6	-1	35*	0	-1
Cc1ccc(C)c(OCCCNCc2ccccc2)c1	-12	-5	-3	4	2	-64
CN1CCN(C(=O)C2CCCN(S(=O)(=O)c3ccc(Br)cc3)C2)CC1 (stereo not given)	5	-6	-4	-12	1	-28
COC(=O)c1cc(OC)c(OC)cc1NC(=O)c1ccco1	2	0	2	-4	1	-3
CCc1nc2nc(C)c(NS(=O)(=O)c3ccc(F)cc3)c(=O)n2[nH]1	30	-5	3	2	-2	-1
N#Cc1cc(S(=O)(=O)c2ccccc2)c(N)[nH]c1=O	4	-3	-5	86*	1	-14
CCOc1ccc2c(c1)C(C)=CC(C)(C)N2C(=O)Nc1ccccc1	34*	22	6	2	0	14
Cc1cc(C)c(OCC(=O)N(Cc2ccccc2)C2CCS(=O)(=O)C2)c(C)c1 (stereo not given)	44*	-5	3	6	0	-5
CCOC(=O)N1CCC(NC(=O)CCCN2C(=O)CSc3ncccc32)CC1	5	-2	0	32*	0	9
Cc1cccc(NC(=S)N(CCCN2CCOCC2)Cc2ccccn2)c1	-6	-3	-3	40*	1	-12
O=C(O)c1ccc(-c2ccc(Cc3ccc(-c4ccc(C(=O)O)cc4)o3)o2)cc1	nt	5	nt	nt	nt	nt
COCCn1c(C)cc(/C=C2/SC(=O)N(CC(=O)N3CCCC3)C2=O)c1C	-1	-2	-3	34*	2	0
O=C1C(Cl)=C(NCCCO)C(=O)c2ccccc21	-3	10	8	13	1	12
Cn1cnnc1SCC(=O)Nc1nc(-c2ccccc2)cs1	-6	-4	-4	56*	0	-7
CC(C)C(=O)N(Cc1cc2ccccc2[nH]c1=O)c1ccccc1	nt	0	nt	nt	nt	nt
CON(C)S(=O)(=O)c1cccc(C(=O)Nc2cccc(S(=O)(=O)NC3=NCCCCC3)c2)c1	nt	-5	7	nt	nt	-1
NC(=O)c1ccccc1NC(=O)C(=O)c1c[nH]c2ccccc12	nt	-15	nt	nt	nt	nt
Nc1c(C(=O)c2ccccc2)sc2nsc(SCCN3CCOCC3)c12	-4	-3	1	2	32*	2
CS(=O)(=O)N(CC(N)=O)c1cccc(Br)c1	48*	1	1	-4	1	?
Cc1ccc(-c2[nH]c(-c3ccc(Cl)cc3)nc2SCC(=O)NCC2CCCO2)cc1 (stereo not given)	-20	-2	-2	61*	4	-11
COc1ccccc1N1CCN(Cc2ccc(OC)c(OC)c2OC)CC1	-30	0	1	81*	1	-44
CCCNC(=O)c1cccc(CNCc2ccsc2)c1	nt	-4	nt	nt	nt	nt
SMILES	D2 PAM-1	LDHA inh	D2 ag-1	D2 antag	D2 ag-2	D2 PAM-2
CC(C)CCNC(=O)CN(Cc1ccc2c(c1)OCO2)C(=O)CCC(=O)Nc1ccccn1	-6	-2	-3	-10	-1	-4
Cc1ccccc1NC(=O)Cn1nc(C)n2cccc2c1=O	-6	-2	1	17	0	2
CCCc1cc(=O)oc2cc(OS(=O)(=O)c3ccccc3F)ccc12	nt	-2	nt	nt	nt	nt
Cc1cccc(Nc2nc3ccccc3nc2NS(=O)(=O)c2cccc3nsnc23)c1	nt	11	nt	nt	nt	nt
O=C(CCN1CCN(c2ccccc2F)CC1)c1ccc(Br)cc1	-18	-2	1	34*	10	-13
COc1cc(/C=C2/SC(=Nc3ccc(O)cc3)NC2=O)cc(OC)c1O	-25	-3	8	3	51*	5
CC(=O)O[C@]1(C(C)=O)CC[C@H]2[C@@H]3C=C(Cl)C4=CC(=O)[C@@H]5C[C@@H]5[C@]4(C)[C@H]3CC[C@@]21C	6	-2	-3	40*	1	-5
COc1ccc(C[C@@H]2CN3C(=NC[C@@H]3Cc3ccc(O)cc3)N2C[C@H](C)NC(=O)CCC2CCCCC2)cc1	-6	-1	-3	-34	-2	-31
CCCCn1c(CN2CCN(C(=O)c3ccco3)CC2)nc2c1c(=O)[nH]c(=O)n2Cc1ccccc1	nt	0	nt	nt	nt	nt
CCOc1ccc(N2C(=O)S/C(=C\c3ccc(O)c(OC)c3)C2=O)cc1	15	-11	-6	-16	3	-14
COc1ccccc1N1CCN(C(=O)C(=O)c2cn(CC(=O)N3CCCC3)c3ccccc23)CC1	-2	0	0	-14	1	-19
N#Cc1c(-c2ccccc2)cc(-c2cccs2)nc1S(=O)Cc1ccccc1 (stereo not given)	nt	4	nt	nt	nt	nt
O=[N+]([O-])c1ccccc1OCC(O)CN1CCN(CC(O)COc2ccccc2[N+](=O)[O-])CC1 (stereo not given)	-22	2	-2	92*	1	-65
CS(=O)(=O)N(CC(=O)N1CCCCCC1)c1ccccc1	10	-7	-1	-1	0	5
Cn1ccnc1C(NC(=O)c1nn(C)c(=O)c2ccccc12)c1ccc(Cl)cc1 (stereo not given)	nt	-5	nt	nt	nt	nt
Cc1ccccc1OCCC(=O)N1CCN(S(=O)(=O)c2ccc(Br)cc2)CC1	4	1	-3	55*	-1	-24
Cc1cccc(C)c1N1C(=O)CC(N(O)c2ccccc2)C1=O (stereo not given)	-5	-3	7	-19	-1	51*
COC1=C/C(=C/c2c(O)c(C#N)c3ccccn23)C=CC1=O	-3	9	-2	33*	2	-7
Cc1c(C(=O)N2CCCCCC2)nnn1-c1nonc1N	1	0	-3	41*	1	-21
Cc1c(C(=O)N/N=C/c2ccoc2)cccc1[N+](=O)[O-]	12	-3	2	67*	-1	-9
Cc1c(C(=O)NCCCN2CCCC2=O)oc2ccc(S(=O)(=O)N3CCOCC3)cc12	-4	-10	-2	44*	1	-6
Cc1c(C(=O)NCCN(C)C)oc2ccc(S(=O)(=O)N3CCC4(CC3)OCCO4)cc12	nt	2	0	33*	1	-2
COC(=O)c1ccc(OCC(O)CN2C(=O)c3ccccc3C2=O)cc1 (stereo not given)	-17	1	1	-4	38*	-2
CC(O)CNCCCOc1cccc(C(F)(F)F)c1 (stereo not given)	-26	-18	-1	34*	-1	-17
COc1ccc2sc(N(CCN(C)C)C(=O)/C=C/c3cccs3)nc2c1	-23	-3	3	36*	0	-17
CCNc1cc(C)nc(Nc2ccc(NC(=O)c3cccc(Cl)c3)cc2)n1	nt	14	nt	nt	nt	nt
Cc1ccc(/C=C/C(=O)NC2CCc3ccccc32)o1 (stereo not given)	nt	3	nt	nt	nt	nt

Assay outcomes as filed in PubChem.
